Measured values: PubChem BioAssay AID624330 (Southern Research Specialized Biocontainment Screening …, 2012)
Hit rate of the full screen: of about 340,000 compounds, about 2,100 (0.62%) were called active.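 How the source made its calls: active means first-screen hits whose inhibition reached a set limit at any dose in the follow-up dose series; inconclusive means inhibition above the set first-screen limit but never retested; inactive means the rest.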 A selection follows. Potency and affinity values are given separately.

molecular target: Rac GTPase-activating protein 1 (Homo sapiens) (UniProt Q9H0H5); assay: MgcRacGAP GTPase-activating activity inhibitors, confirmation, biochemical, ADP Hunter fluorescence, primary and confirmatory (AID 624330); conditions: MgcRacGAP-stimulated Rac1 GTP hydrolysis, at 30 µM, active compounds read high, GST-tagged Rac1 F28L mutant substrate;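 further: fluorescence reports GDP produced by GAP-driven GTP hydrolysis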
Sequence (Q9H0H5 whole entry, looked up): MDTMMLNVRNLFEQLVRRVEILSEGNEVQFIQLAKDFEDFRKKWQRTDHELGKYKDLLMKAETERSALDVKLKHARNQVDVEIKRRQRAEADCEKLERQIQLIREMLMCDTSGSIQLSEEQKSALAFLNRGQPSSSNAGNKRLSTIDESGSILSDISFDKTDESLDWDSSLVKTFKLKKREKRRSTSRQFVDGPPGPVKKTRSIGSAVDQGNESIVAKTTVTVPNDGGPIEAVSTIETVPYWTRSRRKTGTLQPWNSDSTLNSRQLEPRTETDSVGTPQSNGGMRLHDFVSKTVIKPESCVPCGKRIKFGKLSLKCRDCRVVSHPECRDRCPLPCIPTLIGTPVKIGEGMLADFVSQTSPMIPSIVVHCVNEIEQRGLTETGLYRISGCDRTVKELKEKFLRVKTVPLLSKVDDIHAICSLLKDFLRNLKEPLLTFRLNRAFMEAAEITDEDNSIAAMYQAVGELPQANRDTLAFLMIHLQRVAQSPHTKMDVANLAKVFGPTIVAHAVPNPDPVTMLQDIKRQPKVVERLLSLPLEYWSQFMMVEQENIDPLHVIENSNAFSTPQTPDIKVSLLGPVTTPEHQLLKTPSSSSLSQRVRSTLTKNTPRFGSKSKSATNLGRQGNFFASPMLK

inhibition, inactive:
Cc1ccc(N(CC(=O)Nc2ccccc2-c2ccccc2)S(=O)(=O)c2ccccc2)cc1 1.42%, O=C1Nc2ccccc2/C1=N/N=C/c1cccc(O)c1 -0.92%, COc1ccc(O)c(/C=N/N=C2/C(=O)Nc3ccccc32)c1 10.2%, C#CCOCCOCCOCCNc1nc(N2CCN(C(=O)[C@H](Cc3ccc(O)cc3)n3cc([C@@H](N)C(C)CC)nn3)CC2)nc(N2CCN(C(=O)[C@H](Cc3cc4ccccc4[nH]3)n3cc([C@@H](N)C(C)CC)nn3)CC2)n1 (stereo partly specified) 7.82%, O=C(c1ccccc1)c1ccc2nc(-c3ccco3)c(-c3ccco3)nc2c1 25.8%, O=C(Nc1ccccc1)c1ccc2nc(-c3ccco3)c(-c3ccco3)nc2c1 14.3%, CCc1cccc(C)c1NC(=O)c1cccc(N(C)C)c1 23.8%, Cc1cc(=O)[nH]c2cc(O)ccc12 5.17%, CCCCCCCCC1=NCCc2c1[nH]c1ccccc21 12.8%, CCOCCc1nnc(NC(=O)Cc2c(F)cccc2Cl)s1 -4.41%, NC(=O)c1ncn([C@@H]2O[C@H](CNCc3ccccc3OCc3ccc(Cl)cc3Cl)[C@@H](O)[C@H]2O)n1 -6.96%, COc1ccc(C(=O)CCNc2ccc3c(c2)OCCO3)cc1 38.5%, O=C(Cc1ccccc1[N+](=O)[O-])Nc1ccc2c(c1)OCCO2 2.24%, CCOc1ccc(Br)cc1CNc1ccc2c(c1)OCCO2 24.3%, O=C(O)CCNc1ccc2c(c1)OCCO2 19.4%, Cc1ccc(S(=O)(=O)NCc2ccco2)cc1C 0.0567%, O=C(NCc1cccs1)c1ccc2c(c1)OCCO2 -0.21%, Cc1ccc(Nc2nc(N)c([N+](=O)[O-])c(NCc3ccco3)n2)cc1C 2.81%, O=C(NCc1cccs1)Nc1ccc2c(c1)OCO2 -0.17%, CCCn1c(=O)[nH]c(=O)c2c1nc(-c1ccc3c(c1)OCCO3)n2CCN1CCOCC1 10.3%, O=S(=O)(c1ccccc1)N(Cc1ccccn1)Cc1ccccn1 3.72%, C/C=C(\C)C(=O)OC(C)(C)[C@H]1Cc2cc3ccc(=O)oc3cc2O1 7.55%, CCC(c1nnc(SCC(=O)Nc2cc(Cl)ccc2C#N)n1C1CCCCC1)N(C)C (stereo unspecified) 5.01%, CCc1ccc(-c2cc(C(=O)O)c3ccccc3n2)s1 -3.07%, CCCN(CCC)CCCNC(=O)c1cc2c(=O)[nH]c3ccccc3c2s1 23.4%, O=C(Cc1ccc(Cl)cc1)SCc1ccccc1 4.82%, O=C(NNC(=O)c1cc([N+](=O)[O-])ccc1Cl)c1cccnc1 3.49%, O=c1[nH]c2ccc(S(=O)(=O)Nc3ccc(Br)cc3)cc2[nH]1 0.44%, Cc1ccc(NCCC#N)cc1C -10%, Cc1ccc(NCc2ccccc2O)cc1 19.1%, Cc1ccc(NCC(O)C(O)C(O)CO)cc1C (stereo unspecified) 9.4%, Cc1cccc(NCc2ccccc2O)c1 13.2%, COc1ccc(C(CCc2ccc(C)o2)NC(=O)Nc2ccc(OC)cc2OC)cc1 (stereo unspecified) 0.8%, C/C=C(\C)C(=O)NCCN1C2=NC[C@@H](Cc3ccccc3)N2C[C@@H]1Cc1ccc(OC)cc1 5.16%, Cc1ccc(O)c(/C=N/NC(=O)Cc2ccc(Cl)cc2)c1 -8.7%, COC(=O)C1=C(C)N(Cc2ccccc2)C(=O)N[C@H]1CCc1ccccc1 8.96%, COc1ccccc1/C=C1\SC(N2CCC(C)CC2)=NC1=O 8.78%, COc1cccc(/C=C2\SC(N3CCCC(C)C3)=NC2=O)c1OC (stereo unspecified) 10.3%, CCOC(=O)C1CCN(C2=NC(=O)/C(=C/c3ccc(Cl)cc3)S2)CC1 7.83%, COc1ccc(OC)c(/C=C2\SC(N3CCCC(C)C3)=NC2=O)c1 (stereo unspecified) 2.99%, CCOC(=O)C1CCN(C2=NC(=O)/C(=C/c3ccc(OC)c(OC)c3)S2)CC1 12.3%, CCOC(=O)C1CCCN(C2=NC(=O)/C(=C/c3ccc(OC)c(OC)c3)S2)C1 (stereo unspecified) 7.19%, CCOC(=O)C1CCCN(C2=NC(=O)/C(=C/c3ccc(OC)cc3)S2)C1 (stereo unspecified) 8.26%, CC1CCN(C2=NC(=O)/C(=C/c3cccc(O)c3)S2)CC1 3.71%, CSCCC(=O)N1C(C)CCCC1C(=O)O (stereo unspecified) 8.45%, COc1ccccc1-n1c(C)cc(/C=C2\C(=N)N3N=C(CC(=O)N4CCOCC4)SC3=NC2=O)c1C 13.5%, CCCN(CC(=O)Nc1ccccc1C)C(=O)Cc1cccs1 9.22%, COC(=O)C1=C(CS(=O)(=O)c2ccc(Cl)cc2)NC(=O)NC1c1ccc(O)c(OC)c1 (stereo unspecified) 0.39%, CC(C)(C)NC(=S)NNC(=O)c1ccc2ncccc2c1 4.55%, O=C(NN=C1CCC(=NNC(=O)c2ccccn2)CC1)c1ccccn1 10.4%, CCOC(=O)C1CCCN(C2=NC(=O)/C(=C/c3ccc(N(C)C)cc3)S2)C1 (stereo unspecified) 3.86%, CCOc1ccc(/C=C2\SC(N3CCCCC3)=NC2=O)cc1 10.3%, Cc1ccsc1/C=N/NC(=O)C(O)c1ccccc1 (stereo unspecified) 8.51%, S=C(NCc1ccco1)Nc1ccccc1 3.49%, CCN(CC)S(=O)(=O)c1cccc(NC(=O)COC(=O)c2n[nH]c(=O)c3ccccc23)c1 4.21%, COc1ccccc1C(=O)Nc1ccc(N2CCCCC2)cc1 16.2%, COc1cccc(CNc2ccc(S(N)(=O)=O)cc2)c1OC -0.0267%, COc1cccc(OC)c1C(=O)Nc1ccc(N2CCCC2)cc1 19%, COc1cc(CNc2ccc(N3CCCC3)cc2)ccc1OCc1ccccc1F 19.3%, COc1cccc(CNc2ccc(F)c(Cl)c2)c1OC 6.64%, COc1cccc(CNC2CCCCCCC2)c1OC 20.3%, COc1ccc(CC(=O)Nc2cc(Cl)ccc2C(=O)O)cc1 11%, O=C(CSc1nc2cc(Cl)ccc2s1)c1ccco1 9.01%, COc1ccc(N2CCN(C(=O)c3ccccc3N(C)S(=O)(=O)c3ccc(C)cc3)CC2)cc1 30.1%, O=C(O)c1cnc(-c2ccccc2)nc1Oc1ccccc1 4.36%, Nc1nc2n(n1)C(=O)CC(c1ccccc1)N2 (stereo unspecified) -15.9%, CC(=O)Nc1ccc(S(=O)(=O)NC(C)C(=O)OCC(=O)Nc2ccc(F)cc2Cl)cc1 (stereo unspecified) 4.68%, COc1ccc(NC(=O)[C@H](C)NC(N)=O)cc1S(=O)(=O)Nc1cc(C)ccc1Br 9.93%, CC1CCN(c2ccc(C(F)(F)F)cc2N)CC1 3.8%, Nc1cc(Cl)ccc1N1CCCCC1 1.75%, O=S(=O)(c1ccc(N2CCOCC2)c(Cl)c1)N1CCOCC1 2.67%, Nc1cc(Cl)ccc1N1CCCCCC1 -8.8%, Nc1cc(Cl)ccc1N1CCOCC1 2.6%, CC(=O)Nc1cc(C(F)(F)F)ccc1N1CCOCC1 2.07%, O=C(CN(c1ccccc1)S(=O)(=O)c1ccc(Cl)cc1)Nc1cccnc1 -2.54%, C[C@@H](OC(=O)c1[nH]cnc1C(=O)NCc1ccc(CNC(=O)OC(C)(C)C)cc1)c1ccccc1 7.47%, COc1ccccc1NC(=O)CCC(=O)OCC(=O)c1ccc(C)c([N+](=O)[O-])c1 4.59%, Cc1ccc(NC(=O)Cc2nnc(SCC(=O)NC3=NCCS3)n2C)cc1 9.68%, CC(C)Sc1oc(-c2ccco2)nc1S(=O)(=O)c1ccc(F)cc1 9.8%, COc1cc2nc(NC(=O)c3ccc(Cl)cc3)sc(=O)c2cc1OC 12.1%, Cc1cccc(OC(C)C(=O)Nc2nc(-c3ccncc3)cs2)c1 (stereo unspecified) 5.11%, Cc1cccc(Cn2c(N(C)Cc3ccccc3)nc3c2c(=O)[nH]c(=O)n3C)c1 10.6%, C=CCn1c(Cc2ccc(OCC)cc2)nnc1SCC(N)=O 4.65%, Cc1c(Cl)cccc1NC(=S)N1CCN(Cc2ccccc2)CC1 6.91%, COc1cc(/C=N/NC(=O)CCC(=O)Nc2ccc(C)cc2)ccc1O 26.5%, O=C(CCC(=O)Nc1ccc(Br)cc1)N/N=C/c1ccc(F)cc1 3.09%, Cc1nc(CC(=O)N/N=C/c2ccc(OCC(=O)O)cc2)cs1 -8.35%, Cc1ccc(NC(=O)CCC(=O)N/N=C/c2cccnc2)cc1 1.87%, COc1cc(/C=N/NC(=O)CCC(=O)Nc2ccc(Br)cc2)ccc1O 25.9%, O=C(CCC(=O)Nc1ccc(F)cc1)N/N=C/c1ccc(Br)cc1 3.6%, O=C(Cc1ccccc1)NN=Cc1ccccc1 -1.49%, O=C(CCC(=O)Nc1ccc(Br)cc1)N/N=C/c1ccc(O)cc1 22.7%, Cc1ccc(Cl)cc1N1CCN(C(=O)C2CCN(S(=O)(=O)c3cnc[nH]3)CC2)CC1 -2.49%, COc1cc(C(=O)OC(C)C(=O)NC2CCCCC2C)c([N+](=O)[O-])cc1OC (stereo unspecified) -4.78%, Cc1cccc(C)c1NC(=O)N1CC=CCC1 8.07%, CCc1c(C)nc(N2CCN(c3ccccc3)CC2)[nH]c1=O -0.57%
